Results: the supplement of paper PMC11417369
± gives the standard deviation of the averaged measurements. In all, about 25,000 sequences were measured (“ln(normalized median fluorescence intensity)”: median about 10, highest 2% from about 12 on). Only a selection was taken, and the highest values are over-represented in it overall.

System: PfAP2-G AP2 domain (GST-tagged)
Experiment: gcPBM binding intensity (ln(normalized median fluorescence intensity)); higher = stronger DNA binding
Procedure, shortened: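 Plasmodium falciparum DNA-binding domains carrying a GST tag were expressed in E. coli and applied for 1 h, at about 25 μg on average, to an Agilent 4 × 180k array. The array held primer-extended double-stranded 36-bp intergenic genomic probes together with negative controls, and binding took place in 1× PBS with 1% milk, 0.2 mg/ml BSA, 0.5% salmon testes DNA and 0.03% Triton X-100. An Alexa488 anti-GST antibody detected bound protein, and the array was scanned at 488 nm. Binding intensity is taken as the highest Masliner-normalised natural-log median intensity across replicate spots of either probe orientation.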

Sequence | gcPBM binding intensity (ln)
AATATATATTAATACACACACACATATATATATATA [CACACA_site3786] | 10.3 ± 0.47
TGGAATAAAAAAAGGAGTACAATTAATTATTCTTAA [XGTACX_site8299] | 11.8 ± 1.3
AATAAACATATATGTACACACATATACATATATATA [CACACA_site2848] | 11.4 ± 1.2
CACACCACCAACAAAAGTACATACATATATATATAT [XGTACX_site5781] | 11.3 ± 0.82
GGGGGCTTTTATAAAAGTACAAAATGAATAAAAATT [XGTACX_site2393] | 11.4 ± 0.97
CTTTTTTTCTTTCCAAGTACTAAATTCATACAAATT [XGTACX_site2605] | 10.8 ± 0.51
TATTTTAACATTAGGTGTACATACAAAAATAAAAAT [XGTACX_site8577] | 11.6 ± 0.93
AAAAATGTATGTATGGTGCAGTATTCATATCATTTT [GTGCAC_site9458] | 10.03 ± 0.021
TTATTAAAAATGTATTGTACAAATTTATTAGTAAAT [XGTACX_site4799] | 11 ± 0.52
ACAAGATGATGGAAATGTACATAAAAAGAATCATAT [XGTACX_site8682] | 11.2 ± 0.63
TGAAATAAAATTTGTACACACATATATATATATATA [CACACA_site586] | 11.1 ± 0.81
TACAAATTTATATAAAGTACAAAAAATAATAAAAAT [XGTACX_site7355] | 11.1 ± 0.57
TATATTTATTTATTCTGTACTGAAGACAGTTATGTA [XGTACX_site8857] | 10.8 ± 0.58
TAAAAGGATGCATATACACACATATAGATTTATATA [CACACA_site7336] | 9.915 ± 0.035
TCTTATTATAAAAGGAGTACATCAATTAGATGTTCC [XGTACX_site8465] | 11.6 ± 1
ATTTATATATATGTATGTACGTATGTGTGTATATGT [XGTACX_site7587] | 11.4 ± 0.88
ATACATATATAAATACGTACATATATAATTATATAT [XGTACX_site8178] | 11.6 ± 0.93
CCAATAATATATAGAAGTACAGAAAAAAAAAAAAAA [XGTACX_site2049] | 11.5 ± 1.1
ATATTTTTGTTCAGGAGTACAGTTCAAGATGAAAAT [XGTACX_site4178] | 11.6 ± 0.99
ACGTTTTTGAGTAGTACACACACAATAAGGATGGAT [CACACA_site9044] | 11.5 ± 0.97
AGAATAAGAATTATTAGTACTTATAAATATTATATT [XGTACX_site7228] | 10.9 ± 0.58
AATGTACAAATACGTACACACATATTTATATTTATA [CACACA_site6833] | 11.6 ± 0.99

Sequence | gcPBM binding intensity (ln)
AGATAAAATATATACACACACATAAATACGTACAAA [CACACA_site1086] | 11.8 ± 1
TATATTTACATTGTAACACACATGAAATATATATAT [CACACA_site61] | 9.93 ± 0.2
ATATTTATTTATTTATGTACGCACACAGTTGATATT [XGTACX_site5808] | 11.7 ± 1
TTTTTTATTAAAAGTAGTACACATGAAAAAAAAAAA [XGTACX_site5524] | 11.8 ± 1
GAATACACCACGCACACACACTTGAGAAAAAATAAA [CACACA_site7747] | 10.6 ± 0.56
AAAAGTATAATAAATTGTACTAACAAATATTTATGT [XGTACX_site7721] | 10.9 ± 0.56
TTATAAATAAAAAATACACACATATATTTATTTATA [CACACA_site6242] | 9.77 ± 0.028
AAGATACACTTAATCGCACACGAAATTATATATTTA [CACACA_site3063] | 10.1 ± 0.24
ATTTTATTAATTTGGTGTACTTAATTTATATTTTTC [XGTACX_site4947] | 11.6 ± 0.92
TTATATGTTTTGTGTACACAATTTATTAAATTAATA [CACACA_site5645] | 11.7 ± 0.88
ATGGATAATAATAAGTGTACACATATATTTAGAAGA [XGTACX_site244] | 11.8 ± 0.86
TTATACATATTTATATGTACGTAATATAATATTAAT [XGTACX_site6520] | 11.3 ± 0.91
TACGTATTTTAATATTTACACACTTATTTTTTATAT [CACACA_site7924] | 10.2 ± 0.13
CAAATGGTAAATGAAAGTACAAATTGTTTTGATTAA [XGTACX_site1536] | 10.8 ± 0.4
CGAAACCATATGTACACACACATATATAAATATGTA [CACACA_site7082] | 11.3 ± 0.88
TTTTCAATATATATTTGTACTTTATTTTATGATATT [GTGCAC_negctrl_site732] | 11.2 ± 0.75
TGATAATAAGCATACACACACACACTAAAAAAAAAA [CACACA_site6478] | 10.3 ± 0.43
TAAATTATAATATGCACACAAAATGTTATATTAAAA [CACACA_site376] | 9.97 ± 0.26
TATAAAAAATTATGTTGTACGTAATATAAAATTTGT [XGTACX_site7122] | 11.4 ± 0.86
GAATGTCTAATTTTGATGCACACTTTTGTGCAATTA [CACACA_site2902] | 10.2 ± 0.24
ATTGTTTATATTGATTGTACTCATTTTTTTTTTATT [XGTACX_site1946] | 11.5 ± 0.99
GGATAAAATGCTACGAGTACATAAGCATTTTTCCCT [XGTACX_site7796] | 11.7 ± 1.2

Sequence | gcPBM binding intensity (ln)
GTATATCACACATTTGCATGTTGTCAATAGTTTATC [TGCATGCA_site134] | 10.23 ± 0.014
TACATAAACATTTATACACACATTATGTATACATAT [CACACA_site405] | 10.04 ± 0.035
ATATATATATATATATGTACGTACTCAGTTATGCCT [XGTACX_site453] | 11.7 ± 1.2
ATTTTGATAACCGTACGTACATATATATATATATAT [XGTACX_site6605] | 11.8 ± 0.85
ATACAGATAGGATGCACACATAATTCAAATACAATA [CACACA_site4531] | 10.2 ± 0.13
ATCTTAGTTGAAATATAGAATTTATAATAAAAGTTA [GTGCAC_negctrl_site122] | 9.595 ± 0.064
AATATATATAATAATTGTACAATACGTATGTTATAT [XGTACX_site8745] | 11 ± 0.54
ATTTGTGTATATTAGAGTACATAAAATTAGAGGAAC [XGTACX_site1654] | 11.6 ± 0.92
ATTTTGTTCGAAAGGTGTACATATACAAAAATTATG [XGTACX_site957] | 11.7 ± 1
ACTGTAAAAGGATTTACACACATATTTACATTTACA [CACACA_site519] | 10.01 ± 0.021
ACACAAAAATAAAAATGTACAAATTAAAAAAAATGA [XGTACX_site2083] | 10.8 ± 0.42
TTACATATTTTTTAACGTACATAAATATATATGTAT [XGTACX_site8406] | 11.4 ± 0.79
CAGAAATATTAATGCTGTACGGAATACATATATTTT [XGTACX_site539] | 10.9 ± 0.6
ATATACATATAGGATGCACACATAATTCAAATACAA [CACACA_site8120] | 10.1 ± 0.22
ATAACCACATAAAATATAATTATATATATATATATA [CACACA_negctrl_site603] | 9.87 ± 0.26
TACACACATTACAGATGTACATAAAATTAAAAAAAT [XGTACX_site1804] | 11.3 ± 0.71
TATATTAAAAAAGAGGTGCATTCGTAAGAGGTTAAA [GTGCAC_site9720] | 10.05 ± 0.064
TATAAAAAAAAATGTGGTACATATTTCCATTTTCCA [XGTACX_site4571] | 11.3 ± 0.76
TAAAATAATACAAAATGTACAAAATTTACAAAATGT [XGTACX_site3541] | 10.5 ± 0.28
AATATACACCCGTGTACACAAATATTTACAAAACGT [CACACA_site4786] | 11.7 ± 1.1
TATATTTTATATTGGTGTACAATTTTTTTTTTTTTT [XGTACX_site4291] | 11.4 ± 0.91
TAGTTCCTCAAAAATTTCCTTTGTCATTTTATTCAC [GTGCAC_negctrl_site20] | 10.17 ± 0.085

Sequence | gcPBM binding intensity (ln)
ATGTTATATATGTATTGTACGTATTTTGTATATTAT [XGTACX_site6607] | 11.6 ± 1.1
TATACAATATTTATAACACACATATTTATATAAACT [CACACA_site6932] | 9.885 ± 0.078
ATAAAAATAAATAAATGTACATATATATATATATAT [XGTACX_site1277] | 11.1 ± 0.58
CCCATATTATAGGTGTGTACATAAAAGTATATATAA [XGTACX_site3629] | 11.6 ± 0.95
TCTTTTGAACAAATTTGTACGTATATAAAAATATTT [XGTACX_site6547] | 11.4 ± 0.71
AAAAAAAAGAAAAACACACACATATATATATATAAT [CACACA_site4707] | 9.72 ± 0.042
TATAACATTATTTTGTGTACACATTCGGTTATATTA [XGTACX_site6310] | 12 ± 1.1
TTTTATAAATATTTTTGTACACATTTAAATATTATT [XGTACX_site4973] | 11.3 ± 0.59
TTATTTTCAAAATGTTGTACACACAAAAAAAAAAAA [XGTACX_site3151] | 11.4 ± 0.93
AAAATATATACACAAACATGCATATAATAAATAAAT [TGCATGCA_site711] | 9.895 ± 0.064
AATTTTTGTATTTTTAGTACTTAATTTCAAAATAAC [XGTACX_site4234] | 11.2 ± 0.6
GATTTATACAAATATGTACACACTAATTATATATTA [CACACA_site8045] | 11.5 ± 0.87
GATTATTTTATAAGTACACACATTTATATATAATAA [CACACA_site2573] | 11.5 ± 1.1
CCAATGAGGATATATACACACATACATTAAAAAAAT [CACACA_site5090] | 10 ± 0.17
TTCCCCCCCAGACACACACACACATACATACCACAT [CACACA_site2305] | 11.8 ± 0.84
TATATTTTTATATTTTGTACATATAGTAAATATAAA [XGTACX_site4768] | 10.8 ± 0.51
TGTGTCAAATAATTAATGTCATATATATTTTGTATA [CACACA_negctrl_site1479] | 9.675 ± 0.078
TTTTTTTGCGCGGGAAGAATAAAATTTATAGAATAT [TGCATGCA_negctrl_site306] | 10.4 ± 0.36
TAAAATGAAGGAATATGTACATAAATAAACATATAT [XGTACX_site6266] | 11.2 ± 0.63
TTTAAAAATTAATTCTGTACACATTTTTATTATATT [XGTACX_site4212] | 11.5 ± 0.81
CATCTTATATAATCATGTACATATAGAGACTTCTTT [XGTACX_site7685] | 11.1 ± 0.63
TTACAAATAATTTGTTGTACGCTTTTTTTCTTTTTT [XGTACX_site7199] | 11.7 ± 1.1
